Compounds with a hit are over-represented: about 19% of the library has one in this group of screens.
HT1080NT lethal – kills 2HG-producing HT-1080-NT fibrosarcoma cells. HT-1080-NT fibrosarcoma viability, CellTiter-Glo ATP luminescence, 48 h. AID 686970. Potency, µM (titrated, usually from 46.1 µM), actives largely listed as cytotoxic. 360,000 compounds, 1.6% hits;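 also: NT is the 2HG producing partner of a matched IDH1 knockdown line; nearly all actives have a fitted effect of over 55% in size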
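HT-1080-NT fibrosarcoma cells (2HG-overproducing), 750 cells/well in RPMI with 5% FBS, dosed after 2 h and incubated 48 h at 37C. CellTiter-Glo luminescence normalized to DMSO and no-cell wells; concentration-response curves fitted and classed.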
HT1080 IDH1KD tx – toxicity to HT-1080 IDH1 knockdown cells (counter line) | HT-1080 IDH1 knockdown viability, ATP luminescence, 48 h | Potency, µM (top dose mostly 46.1 µM), actives largely listed as cytotoxic | 360,000 compounds, 2% hits | AID 686971
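Knockdown cells (IDH1KD HT-1080) received compounds 2 h after plating at 750 cells/well and were kept 48 h at 37 °C in 5% FBS RPMI. A CellTiter-Glo luminescence read gave % activity for curve fitting.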
KB-V1 cytotox – kills drug-selected multidrug resistant KB-V1 cells; 400,000 compounds, 3.4% hits; AID 1347076; Potency, µM (top dose mostly 46.1 µM), most hits filed as cytotoxic; KB-V1 MDR cells viability, CellTiter-Glo, 72 h; also: nearly all actives have a fitted effect of over 60% in size
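Drug-selected KB-V1 cells, grown in DMEM lacking phenol red with 10% FBS, receive compound titrations; after three days at 37 degrees C, surviving cell ATP is quantified by CellTiter-Glo luminescence and responses normalized and curve-fitted.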
TDP1 cell noCPT – qHTS for Inhibitors of human tyrosyl-DNA phosphodiesterase 1 (TDP1): qHTS in cells in absence of CPT | DT40 Tdp1-/- hTDP1 cells, no CPT, ATP luminescence, 48 h | Potency, µM (top dose mostly 46.2 µM), hits mostly inhibitors | 420,000 compounds, 15% hits; also: nearly all actives have a fitted effect of over 55% in size
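Chicken DT40 Tdp1-/- cells complemented with human TDP1, screened without camptothecin (DMSO vehicle only), 400 cells/well. Compounds pin-transferred, cells incubated at 37 °C for at least 48 hr. Growth read as ATP-dependent luminescence (CellTiter-Glo, 30 min at RT).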
DT40 TDP1 CPT – growth inhibition of DT40 Tdp1-/-;hTDP1 cells with camptothecin (screen for TDP1 inhibitors). AID 686979. chicken DT40 Tdp1-/-;hTDP1 cells + 20 nM CPT, ATP luminescence, 48 h. Potency, µM (titrated, usually from 46.2 µM), most hits filed as inhibitors. 420,000 compounds, 12% hits; also: nearly all actives have a fitted effect of over 55% in size
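Cell growth measured by CellTiter-Glo luminescence after a minimum 48 h, 37 C compound exposure with 20 nM CPT in Tdp1-knockout DT40 cells stably expressing hTDP1, seeded 400/well; qHTS titration format.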
KB-3-1 cytotox – KB-3-1 parental cell cytotoxicity; KB-3-1 viability, CellTiter-Glo ATP luminescence, 72 h; Potency, µM (titrated, usually from 46.1 µM), actives largely listed as cytotoxic; 400,000 compounds, 1.4% hits; also: nearly all actives have a fitted effect of over 60% in size
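Parental KB-3-1 adenocarcinoma cells in phenol-red-free DMEM with 10% FBS were pin-treated with compounds at several concentrations, incubated 72 h at 37 °C, and viability read by CellTiter-Glo luminescence; concentration-effect curves were fitted after normalization.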
Hits are given with their value; – = inactive; ? = inconclusive; · = no result given; [ ] = dose if it differs, or a comment. Calls follow the shape of the dose curve; as a rule, active = well fitted curve in the direction sought with a large enough effect; inconclusive = small, poorly fitted or top-dose-only effect, or another doubt; inactive = no such curve, though single readings can be large; an effect the other way counts as inactive or inconclusive.

SMILES | HT1080NT lethal | HT1080 IDH1KD tx | KB-V1 cytotox | TDP1 cell noCPT | DT40 TDP1 CPT | KB-3-1 cytotox
CCOC(=O)c1c(C)sc(-c2c(-c3ccc(OC)c(F)c3)[nH]c3c2c(=O)[nH]c(=O)n3C)c1O | · | · | – | 16µM | 16µM | –
Cc1ccc(S(=O)(=O)Nc2cccc(-c3ccc4nncn4n3)c2)cc1 | 4.6µM | 3.3µM | 16µM | 2.3µM | 1.8µM | 3.7µM
COc1cc(OC)cc(-c2nnc(Nc3nc4c(F)cccc4s3)o2)c1 | – | – | – | ? | 21µM | –
COc1ccc(NC(=O)COc2cccc3c2CCN(Cc2cccnc2)C3=O)c(OC)c1 | – | – | 5.2µM | 10µM | 12µM | –
O=C1NC(=S)S/C1=C\c1ccc(SCc2ccccc2)o1 | – | – | ? | ? | – | ?
COc1cc2c(cc1NC(=O)CN(C)Cc1cccc(OC)c1OC)oc1ccccc12 | – | – | ? | 13µM | 20.6µM | –
CCCN(CCC)C(=O)c1cn(C)c2ccc(S(=O)(=O)N3CCCC3)cc2c1=O | – | – | – | – | – | –
O=C(CN(Cc1ccccc1F)S(=O)(=O)c1ccc(Cl)cc1)NCC1CCCO1 (configuration not stated) | – | – | – | ? | – | –
CCN(CC)CCCNC(=O)c1cn(C)c2ccc(S(=O)(=O)N(C)C)cc2c1=O | – | – | – | – | – | –
CCOC(=O)c1[nH]c2ccc(OC)cc2c1NC(=S)N1CCN(c2ccccn2)CC1 | – | – | – | – | – | –
O=C(Nc1ccc(SC(F)F)cc1)c1cc(-c2ccncc2)nc2ccccc12 | – | ? | – | 21µM | ? | ?
CN1CCC(N(C)C(=O)/C(C#N)=C/c2ccccc2)CC1 | – | – | ? | – | – | –
Cc1ccc(CNc2ccc(S(=O)(=O)N3CCOCC3)cc2[N+](=O)[O-])cc1 | – | – | 5.17µM | ? | ? | –
CC(=O)c1c(C)[nH]c(C(=O)CSc2nnc(C3CCCCC3)n2N)c1C | – | – | – | 13µM | 18µM | –
Cc1cccc(N(C)C(=O)C(Cc2ccccc2)NS(=O)(=O)c2cccc3nsnc23)c1 (configuration not stated) | · | · | – | ? | ? | –
CC(=C/c1ccccc1)/C=N/NC(=O)c1cccs1 | – | – | ? | 5.2µM | – | –
COC(=O)c1c(C(=O)OC)c2ccccn2c1C(=O)c1ccc([N+](=O)[O-])cc1 | – | – | – | – | – | –
CCCNC(=S)Nc1cccc(C(F)(F)F)c1 | – | – | – | – | – | –
O=C(NCc1ccccc1C(F)(F)F)c1cccc2c1C(=O)c1ccc(N3CCC(N4CCCCC4)CC3)cc1S2(=O)=O | – | – | ? | 3.7µM | 2.3µM | –
CCOC(=O)c1noc2ncnc(Nc3cccc(C(F)(F)F)c3)c12 | · | · | – | – | – | –
O=C(c1ccccc1)N1CCc2cc(CNS(=O)(=O)c3ccccc3Cl)ccc21 | · | · | · | 0.92µM | 1.3µM | ·
Cc1nn(C(C)C(=O)Nc2ccccc2C(F)(F)F)c(=O)c2c1sc1ccccc12 (configuration not stated) | · | · | – | – | – | –
CN(C)C(=O)c1cc2c(c(-c3cccc(-c4ccccc4F)c3)n1)[C@@H](CCO)N(S(C)(=O)=O)C2 | – | – | – | – | – | –
Cc1ccccc1NC(=O)CCC(=O)N/N=C/c1cc([N+](=O)[O-])ccc1O | – | ? | 20.6µM | 16.4µM | ? | –
COC(=O)c1ccc(NC(=O)CN(C)Cc2cccc(F)c2)cc1 | – | – | ? | 13µM | – | –
SMILES | HT1080NT lethal | HT1080 IDH1KD tx | KB-V1 cytotox | TDP1 cell noCPT | DT40 TDP1 CPT | KB-3-1 cytotox
COc1cc(-c2nn3c(COc4ccccc4)nnc3s2)cc(OC)c1OC | – | – | 5.2µM | – | – | –
COc1ccc(CCN(C)C(=O)COc2cccc(-n3cnnn3)c2)cc1OC | – | – | – | – | – | ?
COc1ccc2nc(NC(=O)c3cc(=O)c4cc(C)cc(C)c4o3)sc2c1 | · | · | – | – | – | –
Cc1nc(C)c(CC(=O)N2CCOc3ccc(CN4CCOCC4)cc3C2)s1 | · | · | · | ? | –[9.04 µM] | ·
Cc1ccc(CSc2cn(CC(=O)N3CCCC3)c3ccccc23)cc1 | · | · | · | 16.4µM | 16.4µM | ·
CCOC(=O)c1ccc(NC(=O)COc2cccc3c(=O)n(C)ccc23)cc1 | · | · | – | 18µM | 21µM | –
CCOC(=O)c1ccc(N=c2sc(C(=O)OC)cc(=O)n2Cc2ccc3c(c2)OCO3)cc1 | – | – | – | 6.5µM | 6.5µM | –
COc1ccc2cnoc(=O)c2c1OC | · | · | · | –[9.04 µM] | –[9.04 µM] | ·
O=C1CC2(CCN(C(=O)c3ccc(Cl)cc3)CC2)Oc2ccccc21 | – | – | ? | ? | – | –
Cc1ccc(Cl)cc1N1CCN(C(=O)CCNS(=O)(=O)c2ccc3c(c2)CCN3C(=O)C2CC2)CC1 | · | · | ? | 23µM | 8.2µM | ?
CCOc1ccccc1NC(=O)CNC(=O)c1nn(-c2ccc(OC)c(OC)c2)c(=O)c2ccccc12 | – | – | ? | 9.2µM | ? | –
O=C(Nc1ccccn1)c1ccccc1 | – | – | – | – | – | –
Cc1ccc(-n2ncc(-c3n[nH]c(=S)o3)c2N)cc1C | – | – | – | ? | – | –
COc1ccc(C(=O)SC2=NCCS2)cc1OC | – | – | – | – | – | –
COc1ccc(NS(=O)(=O)c2cccc(C(=O)NNC(=O)CNC(=O)c3ccc(C)cc3)c2)cc1 | – | – | ? | – | – | –
CC1CCC(=NO)C(=NO)C1 (configuration not stated) | – | – | – | – | – | –
Cc1nc(Sc2nnnn2C)c2c3c(sc2n1)CCC3 | 3.3µM | 5.2µM | 6.5µM | 1.6µM | 2.1µM | 3.3µM
COc1ccc2nc(SCC(=O)N3CCCCC3)c(C#N)cc2c1 | – | – | – | ? | – | –
COc1ccc(CN2CCN(C(=O)c3ccccc3C(=O)c3ccccc3)CC2)cc1OC | – | – | 16µM | – | ? | –
COC(=O)c1ccc(NC(=S)NC(=O)C2CCC2)cc1 | ? | – | – | – | – | –
O=[N+]([O-])/C(C(Cl)=C(Cl)Cl)=C(/Sc1ccccc1)N1CCCCC1 | – | – | – | 13µM | ? | –
CCOc1ccccc1NC(=O)C(=O)CC(=O)c1cccc(OC)c1 | ? | ? | – | ? | ? | –
COc1ccc(CC(=O)N2CCCc3ccccc32)cc1OC | – | – | – | ? | – | –
O=C(c1ccco1)N1CCN(C(c2ccccc2Cl)c2nnnn2Cc2cccs2)CC1 (configuration not stated) | – | – | – | 26µM | ? | ?
